In the library only some 0.37% were active in any assay of this set; here they are far more common.
Rab2A wt mod = changes GTP binding to wildtype dog Rab2A, up or down | P61105 | GST-Rab2 wt beads, Bodipy-GTP binding, flow cytometry | GTP binding activity, % at 10 µM | 190,000 tested, 0.19% active;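 active = GTP binding activity at least 20 points away from 100%, either lowered or raised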;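 also: 0% = beads with excess unlabeled GTP and 100% = no-compound control corrected for plate trend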
HRas wt GTP = modulators of GTP binding to human HRas wildtype. P01112. GST-Ras wt beads, Bodipy-FL-GTP binding, flow cytometry; actives lie on both sides. GTP binding activity, % at 10 µM. 190,000 tested, 0.14% active. AID 759;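 active = GTP binding activity at least 20% away from the 100% baseline, either lowered as inhibitor or raised as activator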;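 also: 0% = unlabeled GTP competition control and 100% = no-compound control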
Target sequence (P01112 whole entry, looked up): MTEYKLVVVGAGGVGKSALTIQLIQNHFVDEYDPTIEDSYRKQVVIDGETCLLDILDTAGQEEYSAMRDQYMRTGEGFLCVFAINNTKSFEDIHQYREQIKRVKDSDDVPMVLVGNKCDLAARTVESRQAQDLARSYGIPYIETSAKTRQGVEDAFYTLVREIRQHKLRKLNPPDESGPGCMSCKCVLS
Rab7 wt GTP bind = modulators of GTP binding to dog Rab7 wildtype GTPase | GST-Rab7 beads, fluorescent GTP binding, flow cytometry; actives lie on both sides; untreated = 100%, excess cold GTP = 0% | GTP binding activity (percent of control), % at 10 µM | 190,000 tested, 0.055% active | AID 758;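 active = fluorescent GTP binding to Rab7 beads changed by at least 20 points from the 100% baseline, either direction, mostly lower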;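 also: median green fluorescence of bound Bodipy-FL-GTP per Rab7 bead population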
Cdc42 wt = changes GTP binding to wildtype human Cdc42. P60953. 190,000 tested, 0.2% active. GST-Cdc42 beads, Bodipy-GTP binding, flow cytometry; actives lie on both sides. percent activity (GTP binding), % at 10 µM;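 active = percent activity GTP binding at least 20 points away from the 100% baseline, either down as inhibitor or up as activator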;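 also: median bead fluorescence of bound Bodipy-FL-GTP at 100 nM; 0% = excess unlabeled GTP control and 100% = no compound control; below 100% means less GTP binding so inhibitor and above means activator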
Target sequence (P60953 whole entry, looked up): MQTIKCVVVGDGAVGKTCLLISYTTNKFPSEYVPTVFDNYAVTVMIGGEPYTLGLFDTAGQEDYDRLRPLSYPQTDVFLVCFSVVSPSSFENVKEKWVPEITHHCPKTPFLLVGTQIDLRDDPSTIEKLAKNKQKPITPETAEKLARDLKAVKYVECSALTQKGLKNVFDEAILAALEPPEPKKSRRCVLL
Rac1 wt modul = human Rac1 wildtype GTP binding, inhibitors and activators; 190,000 tested, 0.27% active; GTP binding activity (% of control), % at 10 µM; GST-Rac1 beads, fluorescent GTP binding, flow cytometry; actives lie on both sides; 0 = cold GTP competed, 100 = untreated;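 active = GTP binding activity at least 20 points away from the 100% control level, either lower or higher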
Rac1 mut GTP = alters GTP binding to activated mutant human Rac1 | AID 764 | GST-Rac1 activated beads, fluorescent GTP binding, flow cytometry; actives lie on both sides; 100% means binding = to untreated wells | 190,000 tested, 0.11% active | percent activity (GTP binding), % at 10 µM;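 active = GTP binding at least 20 percentage points away from the 100% baseline, in either direction, so actives lie on both sides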
Starred values were filed as active, the others as inactive; [ ] = dose if it differs, or a comment.

SMILES	Rab2A wt mod	HRas wt GTP	Rab7 wt GTP bind	Cdc42 wt	Rac1 wt modul	Rac1 mut GTP
O=C(O)c1ccc(N2C(=O)/C(=C/c3ccc(-c4ccc([N+](=O)[O-])cc4)o3)C=C2c2ccccc2)cc1	80.0	86.0	92.0	75.0*	79.0*	79.0*
Cc1cc(C)nc(/N=C(\N)Nc2ccc(F)c([N+](=O)[O-])c2)n1	102.0	101.0	103.0	101.0	105.0	99.0
CCCCCCCCCCCC(=O)c1c(O)cccc1O	81.0	82.0	89.0	79.0*	83.0	79.0*
COc1ccc(CC(=O)Nc2ccc(C(=O)Nc3nccs3)cc2)cc1OC	73.0*	77.0*	94.0	73.0*	82.0	89.0
Cc1cc(C)n(C(=O)CNC(=O)c2ccc3c(c2)OCCO3)n1	32.0*	38.0*	20.0*	34.0*	29.0*	33.0*
CCSc1nc2ccccc2n1C(=O)/C=C\c1ccc(OC)c(OC)c1	96.0	99.0	97.0	102.0	103.0	102.0
COCCNC(=O)c1cnn2c(C(F)F)cc(-c3ccccc3)nc12	87.0	90.0	98.0	83.0	79.0*	88.0
Cc1cc(NS(=O)(=O)c2ccc(NC(=O)c3cc4c(=O)n5ccccc5nc4s3)cc2)nc(C)n1	80.0	82.0	104.0	76.0*	83.0	85.0
Cc1ccccc1NC(=O)COC(=O)c1ccc(S(C)(=O)=O)c([N+](=O)[O-])c1	94.0	91.0	99.0	83.0	92.0	82.0
CCOC(=O)c1sc(NC(=O)CSc2nnc(Cc3ccccc3)o2)c(C#N)c1C	78.0*	83.0	83.0	85.0	81.0	76.0*
O=C(NNC(=S)NCc1ccc(Cl)cc1)c1ccc(Br)o1	77.0*	90.0	96.0	78.0*	90.0	80.0
CSc1ccccc1NC(=O)c1cc(-c2cccnc2)nc2ccc(Br)cc12	102.0	98.0	111.0	100.0	98.0	90.0
CS(=O)(=O)N(Cc1ccccc1)c1ccc(C(=O)Nc2cccnc2)cc1	102.0	100.0	96.0	102.0	104.0	99.0
CCCc1nnc2c(N(C)S(=O)(=O)c3ccc(C)cc3)nc3ccccc3n12	97.0	101.0	101.0	101.0	104.0	101.0
COc1ccc2nc(C)cc(SCC(=O)N/N=C/c3cccc4ccccc34)c2c1	98.0	98.0	97.0	98.0	98.0	97.0
O=c1c2ccccc2nc2c3ccccc3c(NCc3ccccn3)nn12	74.0*	76.0*	87.0	75.0*	65.0*	82.0
O=C(CSc1nnc(NC(=O)c2ccc(S(=O)(=O)N3CCOCC3)cc2)s1)Nc1ccccc1C(F)(F)F	102.0	100.0	96.0	98.0	105.0	103.0
O=C1c2ccccc2C(=O)N1CCCCN(C(=O)c1cc2ccccc2oc1=O)c1ccc(Cl)cc1	46.0*	51.0*	29.0*	43.0*	50.0*	53.0*
CC(C)NC(=S)N=Nc1c(O)[nH]c2ccc([N+](=O)[O-])cc12	68.0*	72.0*	95.0	68.0*	62.0*	81.0
CC1(C)CC(=O)C=C(C(=O)N2CCCC(C(=O)c3cccc(Cl)c3)C2)O1 (configuration not stated)	98.0	99.0	98.0	100.0	101.0	98.0
Cc1ccccc1NC(=O)C1CCCN1S(=O)(=O)c1cccc2cccnc12 (configuration not stated)	113.0	113.0	109.0	117.0	128.0*[activator]	111.0
CCCCC(=O)Nc1sc2c(c1C#N)CC(C)(C)OC2	98.0	101.0	104.0	103.0	107.0	100.0
CN(C)S(=O)(=O)c1cccc(NC(=O)c2cc3c(=O)n4ccccc4nc3s2)c1	87.0	89.0	93.0	96.0	91.0	96.0
Cc1ccc(-n2c(C)nn(Cc3ccc([N+](=O)[O-])cc3)c2=O)cc1	98.0	101.0	103.0	94.0	99.0	95.0
Cc1cc(NS(=O)(=O)c2ccccc2)c(C)c(Cl)c1O	101.0	101.0	98.0	106.0	105.0	103.0
SMILES	Rab2A wt mod	HRas wt GTP	Rab7 wt GTP bind	Cdc42 wt	Rac1 wt modul	Rac1 mut GTP
O=C(O)c1ccccc1CSc1ncccc1C(=O)O	93.0	94.0	94.0	94.0	97.0	93.0
COc1cc([N+](=O)[O-])ccc1N=Nc1c(N)[nH]n(-c2ccccc2)c1=O	80.0	85.0	87.0	78.0*	81.0	83.0
COc1ccc(/C=N/NC(=S)Nc2cc(S(=O)(=O)N3CCOCC3)ccc2N2CCOCC2)cc1O	116.0	117.0	119.0	116.0	136.0*[activator]	114.0
CC(C)Nc1nc(Cl)nc(NNC(=O)C(C)Oc2ccccc2)n1 (configuration not stated)	102.0	102.0	104.0	103.0	106.0	102.0
CC1Cc2ccccc2N1S(=O)(=O)c1cccc(C(=O)NCCCO)c1 (configuration not stated)	112.0	108.0	110.0	113.0	123.0*[activator]	108.0
COc1ccc(NC(=O)CSc2ccc3nnc(-c4cccnc4)n3n2)c(OC)c1	83.0	84.0	93.0	80.0	79.0*	89.0
COc1cccc(Nc2ccccc2C(=O)O)c1	125.0*[activator]	120.0*[activator]	127.0*[activator]	130.0*[activator]	138.0*[activator]	126.0*[activator]
NS(=O)(=O)c1ccc(N2N=C(c3ccccc3)CC2c2ccc(F)cc2)cc1 (configuration not stated)	94.0	97.0	93.0	89.0	94.0	96.0
Cc1ccc([N+](=O)[O-])cc1-c1ccc(/C=C(\C#N)c2[nH]nc(N)c2C#N)o1	82.0	80.0	87.0	88.0	79.0*	88.0
Cc1cccc(Nc2nc(NCc3ccco3)c3ccccc3n2)c1	72.0*	85.0	79.0*	84.0	88.0	85.0
COC(=O)C1=NN(C(=O)c2cccc(Br)c2)C(O)(c2ccc(Cl)cc2)C1 (configuration not stated)	82.0	85.0	94.0	78.0*	85.0	79.0*
CCSc1nc2nc(C)cc(C)n2n1	99.0	99.0	98.0	97.0	100.0	98.0
CCOC(=O)c1ccc(Nc2nc(C(=O)OCC)nc3ccccc23)cc1	73.0*	73.0*	81.0	69.0*	82.0	82.0
O=C(COC(=O)/C=C/c1cccs1)Nc1ccccc1Cl	90.0	93.0	93.0	92.0	91.0	91.0
COC(=O)c1cccc(NC(=O)c2nn(C)c(=O)c3ccccc23)c1	79.0*	77.0*	92.0	73.0*	72.0*	81.0
